About 2,000 (36%) of roughly 5,500 compounds were called active. Roughly 18% stayed inconclusive and do not appear here. This is one part of the list. Values without a mark were called inactive. No stated cut-off is given here; in the data, active means normalized growth mostly below about 0.91 (no sharp cut-off); inconclusive means no clear call, values can overlap the other calls; inactive means mostly above about 0.92.
Test: chemical genetic growth profiling, strain panel (AID 1159580);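 further: tested at 20 µM; growth read once vehicle control cultures reached saturation at 30 °C; 1 = growth at the plate median or of vehicle wells; lower values mean less growth of the strain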
Conditions: S. cerevisiae deletion strains, growth OD

CC1CC2C3CCC4=CC(=O)C=CC4(C)C3(F)C(O)CC2(C)C1(O)C(=O)CO (centres undefined)
normalized growth (locus YAL040C, strain CLN3, active compounds read low): 0.987 | normalized growth (locus YDR363W, strain ESC2, active compounds read low): 0.955 | normalized growth (locus YER002W, strain NOP16, active compounds read low): 1 | normalized growth (locus YGR078C, strain PAC10, active compounds read low): 1.02 | normalized growth (locus YNL175C, strain NOP13, active compounds read low): 1.01 | normalized growth (locus YNL197C, strain WHI3, active compounds read low): 0.999 | normalized growth (locus YNL224C, strain SQS1, active compounds read low): 1.01 | normalized growth (locus YOR083W, strain WHI5 (second series), active compounds read low): 1.01

Fc1cc(I)ccc1Nc1ccnc2cc(Cl)ccc12
normalized growth (locus YAR019C, strain CDC15, active compounds read low): 0.977 | normalized growth (locus YBL105C, strain PKC1, active compounds read low): 0.975 | normalized growth (locus YBR135W, strain CKS1, active compounds read low): 0.981 | normalized growth (locus YBR136W, strain MEC1, active compounds read low): 0.989 | normalized growth (locus YBR160W, strain CDC28, active compounds read low): 0.978 | normalized growth (locus YDL017W, strain CDC7, active compounds read low): 0.977 | normalized growth (locus YDL028C, strain MPS1, active compounds read low): 0.979 | normalized growth (locus YDL101C, strain DUN1, active compounds read low): 0.981 | normalized growth (locus YDL108W, strain KIN28, active compounds read low): 0.986 | normalized growth (locus YDL132W, strain cdc53, active compounds read low): 0.986 | normalized growth (locus YDL214C, strain PRR2, active compounds read low): 0.911 | normalized growth (locus YDR052C, strain DBF4, active compounds read low): 0.968 | normalized growth (locus YDR054C, strain cdc34, active compounds read low): 0.974 | normalized growth (locus YDR226W, strain ADK1, active compounds read low): 0.993 | normalized growth (locus YDR477W, strain SNF1, active compounds read low): 0.949 | normalized growth (locus YER123W, strain YCK3, active compounds read low): 0.901 | normalized growth (locus YER133W, strain GLC7, active compounds read low): 0.948 | normalized growth (locus YFL009W, strain cdc4, active compounds read low): 0.978 | normalized growth (locus YFL029C, strain CAK1, active compounds read low): 0.98 | normalized growth (locus YFR003C, strain YPI1, active compounds read low): 0.991 | normalized growth (locus YFR019W, strain FAB1, active compounds read low): 0.943 | normalized growth (locus YFR028C, strain CDC14, active compounds read low): 0.981 | normalized growth (locus YGR040W, strain KSS1, active compounds read low): 0.918 | normalized growth (locus YGR052W, strain FMP48, active compounds read low): 1.06 | normalized growth (locus YGR092W, strain DBF2, active compounds read low): 0.954 | normalized growth (locus YHR030C, strain SLT2, active compounds read low): 0.841 (active) | normalized growth (locus YHR079C, strain IRE1, active compounds read low): 1 | normalized growth (locus YHR082C, strain KSP1, active compounds read low): 0.974 | normalized growth (locus YHR205W, strain SCH9, active compounds read low): 0.93 | normalized growth (locus YIL147C, strain SLN1, active compounds read low): 0.981 | normalized growth (locus YJL095W, strain BCK1, active compounds read low): 0.939 | normalized growth (locus YJL128C, strain PBS2, active compounds read low): 0.978 | normalized growth (locus YJL157C, strain FAR1, active compounds read low): 0.954 | normalized growth (locus YJR016C, strain ILV3, active compounds read low): 0.975 | normalized growth (locus YJR066W, strain TOR1 (second series), active compounds read low): 0.953 | normalized growth (locus YJR066W, strain TOR1, active compounds read low): 0.958 | normalized growth (locus YKL048C, strain ELM1, active compounds read low): 0.94 | normalized growth (locus YKL067W, strain YNK1, active compounds read low): 0.934 | normalized growth (locus YKL101W, strain HSL1, active compounds read low): 0.932 | normalized growth (locus YKL193C, strain SDS22, active compounds read low): 0.991 | normalized growth (locus YKL203C, strain TOR2, active compounds read low): 0.976 | normalized growth (locus YLR113W, strain HOG1, active compounds read low): 0.915 | normalized growth (locus YLR133W, strain CKI1, active compounds read low): 0.933 | normalized growth (locus YLR403W, strain SFP1, active compounds read low): 0.95 | normalized growth (locus YML070W, strain DAK1, active compounds read low): 0.933 | normalized growth (locus YMR001C, strain CDC5, active compounds read low): 0.985 | normalized growth (locus YMR205C, strain PFK2 (second series), active compounds read low): 0.937 | normalized growth (locus YMR277W, strain FCP1, active compounds read low): 0.984 | normalized growth (locus YNL006W, strain LST8, active compounds read low): 0.998 | normalized growth (locus YNL020C, strain ARK1, active compounds read low): 0.912 | normalized growth (locus YNL161W, strain CBK1, active compounds read low): 0.983 | normalized growth (locus YNL183C, strain NPR1, active compounds read low): 0.957 | normalized growth (locus YNL207W, strain RIO2, active compounds read low): 0.984 | normalized growth (locus YNL222W, strain SSU72, active compounds read low): 0.996 | normalized growth (locus YNL307C, strain MCK1 (second series), active compounds read low): 0.91 | normalized growth (locus YOL078W, strain AVO1, active compounds read low): 0.981 | normalized growth (locus YOL136C, strain PFK27, active compounds read low): 0.925 | normalized growth (locus YOR061W, strain CKA2, active compounds read low): 0.966 | normalized growth (locus YOR119C, strain RIO1, active compounds read low): 1.02 | normalized growth (locus YOR231W, strain MKK1, active compounds read low): 0.95 | normalized growth (locus YOR329C, strain SCD5, active compounds read low): 0.986 | normalized growth (locus YPL031C, strain PHO85, active compounds read low): 0.911 | normalized growth (locus YPL153C, strain RAD53, active compounds read low): 0.923 | normalized growth (locus YPL204W, strain HRR25, active compounds read low): 0.912 | normalized growth (locus YPL209C, strain IPL1, active compounds read low): 0.983 | normalized growth (locus YPL256C, strain CLN2, active compounds read low): 0.951 | normalized growth (locus YPR025C, strain CCL1, active compounds read low): 0.986 | normalized growth (locus YPR106W, strain ISR1, active compounds read low): 0.973 | normalized growth (locus YPR111W, strain DBF20, active compounds read low): 0.972 | normalized growth (strain NNK1, active compounds read low): 0.973 | normalized growth (strain TSCII, active compounds read low): 0.982

— PubChem BioAssay AID1159580 (chemical genetic matrix, 2015)
